Test results published in PubChem BioAssay AID629 (Emory University Molecular Libraries Screening Center, 2007).
In all, about 86,000 compounds went through this assay and about 1,400 (1.6%) were called active. Rule as the data show it: active = inhibition above about 50%; inactive = the rest. Shown is part of a subset that was picked to be rich in actives.

Each compound was assayed against Estrogen receptor (Homo sapiens) (UniProt P03372) (assay: blockers of SRC-1 peptide recruitment to ERα – biochemical, TR-FRET, ERα LBD, estradiol-bound, primary screen (AID 629;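 also: 0% = receptor plus peptide control and 100% = peptide only without receptor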)). Conditions: TR-FRET ER-alpha LBD / SRC-1 peptide, at 25.6 µM, stronger effect = higher value.
Estrogen receptor (Homo sapiens), sequence (P03372 whole entry, looked up, the tested form may be a part): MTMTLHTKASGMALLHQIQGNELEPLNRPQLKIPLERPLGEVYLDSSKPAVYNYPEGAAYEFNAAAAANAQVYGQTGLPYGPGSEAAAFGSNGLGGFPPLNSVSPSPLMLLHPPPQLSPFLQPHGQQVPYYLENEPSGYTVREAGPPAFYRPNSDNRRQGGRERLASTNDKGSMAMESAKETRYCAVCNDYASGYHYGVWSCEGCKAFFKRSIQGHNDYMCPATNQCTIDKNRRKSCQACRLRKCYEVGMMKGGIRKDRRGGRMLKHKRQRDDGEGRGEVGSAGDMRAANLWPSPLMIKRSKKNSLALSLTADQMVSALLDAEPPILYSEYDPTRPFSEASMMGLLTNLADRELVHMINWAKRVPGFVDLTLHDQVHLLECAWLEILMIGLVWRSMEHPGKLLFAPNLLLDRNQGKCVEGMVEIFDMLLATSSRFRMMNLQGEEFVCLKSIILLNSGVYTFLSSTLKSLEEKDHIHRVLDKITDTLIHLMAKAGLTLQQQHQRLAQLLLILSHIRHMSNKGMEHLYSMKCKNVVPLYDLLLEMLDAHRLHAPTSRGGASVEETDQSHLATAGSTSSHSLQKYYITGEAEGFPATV

Row | Structure (SMILES) | inhibition
1 | CC(C)(C)c1ccc(C(=O)NCC(=O)OCN2C(=O)c3ccccc3C2=O)cc1 | 0.65% (inactive)
2 | CCOc1cc(C(=O)Nc2c(C)ccc3nsnc23)cc(OCC)c1OCC | 8.18% (inactive)
3 | CCOC(=O)/C(C#N)=C\c1c(C)cc(C)c(COC(C)=O)c1C | -6.55% (inactive)
4 | COc1ccc(C)cc1S(=O)(=O)NCCc1ccccc1 | 8.31% (inactive)
5 | COc1ccc(C(=O)Nc2nc(-c3ccc(S(=O)(=O)N4CCOCC4)cc3)cs2)cc1 | 3.26% (inactive)
6 | CCOC(=O)N1CCN(C(=O)c2cc3c(ccc4ccccc43)oc2=O)CC1 | -9.07% (inactive)
7 | Oc1c(CN2CCN(c3ccc(F)cc3)CC2)cc(Cl)c2cccnc12 | -0.01% (inactive)
8 | Cc1ccc(-n2c(SCC(=O)Nc3ccc4c(c3)OCO4)nnc2-c2ccoc2C)cc1 | -0.65% (inactive)
9 | Cn1c(=NC(=O)CSCC(=O)N2CCCCC2)sc2ccccc21 | -2.22% (inactive)
10 | O=C(/C=C/NNC(=O)c1cccc(Br)c1)c1ccccc1 | -3.8% (inactive)
11 | CCOc1ccccc1C(=O)NC1CC2CCCC(C1)N2Cc1ccccc1 (stereo unspecified) | 1.91% (inactive)
12 | CCC(C)n1[nH]c(=O)cc1N (stereo unspecified) | 60.4% (active)
13 | O=C(Nc1ccc2c(c1)OCCO2)c1ccncc1 | -22.6% (inactive)
14 | COC(=O)C1=C(C(=O)OC)C2(OC1c1ccc(Br)cc1)C(=O)c1ccccc1C2=O (stereo unspecified) | -2.52% (inactive)
15 | CC(=O)Nc1cccc(Oc2cc(C#N)c(C#N)cc2N2CCOCC2)c1 | 8.98% (inactive)
16 | O=C(OCC#CCSc1nnc(-c2ccncc2)o1)c1sc2ccccc2c1Cl | -0.24% (inactive)
17 | CCOC(=O)c1c(NC(=O)c2ccc(Br)o2)sc2c1CCCC2 | 7.77% (inactive)
18 | CCOc1ccc2c(c1)C(c1ccc(C)cc1)=NNC(c1ccc(C)cc1)=N2 | -14.6% (inactive)
19 | COCCn1c(SCc2nnc(-c3ccc(OC)c(OC)c3)o2)nc2sc3c(c2c1=O)CCC3 | -16.5% (inactive)
20 | CN1CCc2c(sc3c2c(NCc2ccco2)nc2nnnn23)C1 | 84.9% [fluorescence artefact?] (active)
21 | CCOC(=O)c1ccc2c(c1)nc(SCC(=O)NC(C)C)n2CC | 26.4% (inactive)
22 | CCOC(=O)N1CCN(C(=O)c2nn(-c3ccc(C)cc3)c(=O)c3c2c2ccccc2n3C)CC1 | 58.7% [fluorescence artefact?] (active)
23 | Cc1ccc2nc(SC(C)C(=O)NCc3ccco3)[nH]c2c1 (stereo unspecified) | 0.42% (inactive)

Row | Structure (SMILES) | inhibition
24 | Cc1nnc2sc(-c3ccco3)nn12 | 0.95% (inactive)
25 | COc1ccc(CC(=O)Nc2ccc(-c3nnc(-c4ccccc4)o3)cc2)cc1 | 40.1% (inactive)
26 | CS(=O)(=O)n1nc(-c2ccccc2)nc1NCc1ccco1 | -3% (inactive)
27 | CCN1C(=O)/C(=C2/Sc3ccc(OC)cc3N2C)SC1=Nc1ccc(C)cc1 | 18.8% (inactive)
28 | CCOc1ccccc1C(=O)NCc1ccco1 | 10.6% (inactive)
29 | Cn1c(=NC(=O)c2cnccn2)sc2ccccc21 | 56.8% [fluorescence artefact?] (active)
30 | CCOc1cc(N2CCOCC2)c(OCC)cc1NC(=O)COC(=O)[C@H](Cc1c[nH]c2ccccc12)NC(C)=O | -11.8% (inactive)
31 | COC(=O)C1=C(Nc2ccc(C)cc2)C=C(C)C(C(=O)OC)C1c1ccc(F)cc1 (stereo unspecified) | -7.97% (inactive)
32 | CS(=O)(=O)N(CC(=O)NCc1ccco1)c1ccc2c(c1)OCO2 | 53.8% (active)
33 | O=S(=O)(NCCNS(=O)(=O)c1ccccc1)c1ccccc1 | -4.42% (inactive)
34 | COc1ccccc1NC(=O)CN1CCN(S(=O)(=O)c2ccc(Br)cc2)CC1 | 39.3% (inactive)
35 | CCCCCN1CC(O)=C(c2ccccc2)C1=N | 2.06% (inactive)
36 | COc1ccc(CN2CCn3ncc(C(=O)Nc4ccc(Cl)cc4Cl)c3C2=O)cc1 | 54.9% [fluorescence artefact?] (active)
37 | O=C(NCc1ccco1)c1cccn2c(=O)c3cc(Br)ccc3nc12 | 56.4% [fluorescence artefact?] (active)
38 | O=C(NCc1ccco1)c1cnn2c(C(F)(F)F)cc(-c3ccco3)nc12 | 6.58% (inactive)
39 | COC(=O)c1[nH]c2cccc(C)c2c1NC(=O)CN1CCCc2ccccc21 | 33.1% (inactive)
40 | Cn1c(=NC(=O)C2CC2)sc2cc(F)cc(F)c21 | -0.62% (inactive)
41 | CCOC(=O)Cc1csc(NC(=O)CSc2nnc(-c3cccnc3)n2Cc2ccco2)n1 | -5.63% (inactive)
42 | COc1ccc(N2CCN(C(=O)CSc3ncnc4c3cnn4-c3ccc(OC)cc3)CC2)cc1 | -7.43% (inactive)
43 | CC(=O)c1cccc(NC(=O)Nc2ccc(C)cc2)c1 | 4.59% (inactive)
44 | Cc1cc(C)n(-c2nnc(C)n2NC(=O)c2cccc(Cl)c2)n1 | -8.09% (inactive)
45 | Cc1ccnc(N2C(=O)c3ccccc3C2Nc2ccc3c(c2)OCCO3)c1 (stereo unspecified) | 1.59% (inactive)
46 | COCCNS(=O)(=O)c1cc(Br)ccc1OC | 3.01% (inactive)

Row | Structure (SMILES) | inhibition
47 | CCOC(=O)C1=C(C)NC(SC)=NC1c1ccccc1 (stereo unspecified) | -2.42% (inactive)
48 | NC1=NC(=O)C2(COC(c3ccccc3Cl)OC2)S1 (stereo unspecified) | -0.98% (inactive)
49 | CNC(=O)c1c(NC(NC(=O)c2ccco2)C(=O)c2ccc(Cl)cc2)sc2c1CCCC2 (stereo unspecified) | -3.84% (inactive)
50 | CCOc1ccccc1/C=c1\sc2nc(-c3ccco3)nn2c1=O | 57.2% (active)
51 | COc1ccc(CC(=O)Nc2ccc(-c3nnc(-c4ccc(C)cc4)o3)cc2)cc1 | 8.24% (inactive)
52 | Cc1nc2ccc(C(=O)N3CCN(c4ccccc4)CC3)cc2s1 | -14.9% (inactive)
53 | COc1ccc(CN(C(=O)CSc2nnc(-c3ccc(OC)c(OC)c3)o2)c2ccc(F)cc2)cc1 | -6.76% (inactive)
54 | CSc1nc2nc3c(c(=O)n2[nH]1)CCC3 | -5.51% (inactive)
55 | CS(=O)(=O)c1ccc2c(c1)SC1=NC(=O)/C(=C/c3ccco3)C(=N)N12 | 82.8% [fluorescence artefact?] (active)
56 | Cc1ccc(-c2noc(CSc3nnnn3-c3ccccc3)n2)cc1 | -3.97% (inactive)
57 | Cc1ccc(Cn2c(C)nc3c(c2=O)c2nc4ccccc4nc2n3Cc2ccco2)cc1 | 45.1% (inactive)
58 | CCOc1cc(NC(=O)c2ccco2)c(OCC)cc1NC(=O)COc1ccccc1 | 77.7% [fluorescence artefact?] (active)
59 | Cc1nc(-c2ccc(NC(=O)c3cccs3)cc2)cs1 | -16.8% (inactive)
60 | O=C(c1cccnc1NCc1ccccc1)N1CCOCC1 | -6.49% (inactive)
61 | COc1ccc(C)cc1-n1nnnc1SCC(=O)c1cc(C)n(Cc2ccco2)c1C | 56% [fluorescence artefact?] (active)
62 | Cc1nn(C)cc1CNC(=O)Nc1ccc(Cl)cc1 | 5.21% (inactive)
63 | COc1ccc(Cc2nnc(NC(=O)Cc3cccs3)s2)cc1 | 97.3% [fluorescence artefact?] (active)
64 | COCCCn1c(Cc2csc(Nc3cccc(Cl)c3)n2)nnc1SCC(=O)OC1CCCCC1 | 67.4% [fluorescence artefact?] (active)
65 | Cc1ccc(Nc2nnc(SCc3ccccc3)s2)cc1 | -0.81% (inactive)
66 | C/C=C/C(=O)Nc1nnc(C(C)C)s1 | -19.7% (inactive)
67 | COC(=O)c1cc2nc(-c3ccccc3)cc(C(F)(F)F)n2n1 | -12% (inactive)
68 | COc1ccc(-c2ccc(-c3noc(-c4ccncc4)n3)c(OC)n2)cc1 | 59.7% (active)
69 | COc1ccc(C)c2sc(=NC(=O)c3ccc(C#N)cc3)n(C)c12 | 79.7% [fluorescence artefact?] (active)

Row | Structure (SMILES) | inhibition
70 | O=C(CCN1CCc2ccccc2C(O)(c2ccccc2)C1)c1ccc2c(c1)OCCO2 (stereo unspecified) | 6.71% (inactive)
71 | COc1ccc(Cc2nnc(NS(=O)(=O)Cc3ccccc3)s2)cc1 | -16.5% (inactive)
72 | COc1cccc(NC(=O)CN2CCN(c3nc(-c4cccc(OC)c4)cs3)CC2)c1 | -8.12% (inactive)
73 | O=C(Cn1cc(C(=O)c2cccs2)c2ccccc21)NCc1cccs1 | 4.67% (inactive)
74 | CS(=O)(=O)N(CC(=O)N1CCN(Cc2ccc3c(c2)OCO3)CC1)c1ccc2c(c1)OCO2 | 2.04% (inactive)
75 | O=C(Cc1ccccc1)Nc1c(C(=O)N2CCCCCC2)cnn1-c1ccccc1 | -5.17% (inactive)
76 | O=C(CSc1nnnn1-c1ccccc1)NCc1ccco1 | 33.1% (inactive)
77 | Cc1ccc(Nc2nc(CSc3nnnn3-c3ccccc3)cc(=O)[nH]2)cc1 | 66.8% [fluorescence artefact?] (active)
78 | O=C(c1ccc2c(c1)OCO2)N1CCOCC1 | -17.2% (inactive)
79 | CCCCNC(=O)C1(c2ccc(OC)cc2)CCOCC1 | 25.4% (inactive)
80 | C=C(C)Cn1c(SCC(=O)NCc2ccco2)nc2sc3c(c2c1=O)CCC3 | 7.04% (inactive)
81 | CCOc1nc(-c2ccc(OC)cc2)ccc1-c1noc(-c2cc(OC)c(OC)c(OC)c2)n1 | 9.34% (inactive)
82 | O=C(CCn1c(SCC(=O)c2ccccc2)nc2ccccc2c1=O)NCc1ccc(F)cc1 | 47.2% (inactive)
83 | O=C(CN1CCN(S(=O)(=O)c2ccc(F)cc2)CC1)Nc1ccccc1F | 64.5% [fluorescence artefact?] (active)
84 | Cc1cccc(-c2noc(-c3ccc(F)cc3)n2)c1 | -21.4% (inactive)
85 | O=C(Nc1ccc2c(c1)OCCO2)C(c1ccc(F)cc1)N1CCCCC1 (stereo unspecified) | 1.74% (inactive)
86 | Cn1c2ccccc2c2c(C(=O)N3CCN(c4ccc(F)cc4)CC3)cn(C3CCCC3)c(=O)c21 | 8.84% (inactive)
87 | COc1ccc(-n2nnnc2SCC(=O)Nc2ccccc2)cc1 | -12.4% (inactive)
88 | C=C(C)CNC(=S)/N=c1\scc(C)n1CC | 64.7% [fluorescence artefact?] (active)
89 | COc1ccc(OC)c(-n2nnnc2SCC(=O)Nc2cc(C)ccc2OC)c1 | 4.13% (inactive)
90 | CCOC(=O)N1CCN(C(=O)CSc2ccc(Cl)cc2)CC1 | -2.04% (inactive)
91 | COc1ccc(NC(=O)CSc2nnc(-c3cccs3)n2Cc2ccco2)cc1OC | -0.83% (inactive)
